We go through 40 compounds from the antibiotic and cytotoxicity screens of Wong et al. (2023).

Screen size: about 39,000 compounds; about 3,300 (8.5%) were called active. The full list was thinned out, with actives kept by preference.

This experiment concerns HepG2. The experiment is described as follows: cytotoxicity call (relative viability < 0.9). The conditions noted are these: 10 µM.
Take `Cc1noc(C)c1NC(=O)N(C)C[C@@H]1OCCCC[C@H](C)Oc2ccc(NC(=O)c3ccccc3)cc2C(=O)N([C@@H](C)CO)C[C@@H]1C`: the cytotoxicity call was “inactive”.
With `Cc1ccc2c(c1)c1nc3ccccc3nc1n2Cc1ccccc1` the entry was “inactive”.
With `NC(=O)NCC#Cc1ccc2c(c1)[C@]1(C(=O)N2)[C@H](c2ccccc2OCCO)N2[C@H](c3ccccc3)[C@H](c3ccccc3)OC(=O)[C@H]2[C@@H]1C(=O)O`, the cytotoxicity call is “inactive”.
Consider `COC(=O)c1cn(CC(N)=O)c2ccccc12`, for which the cytotoxicity call is “inactive”.
With `C[C@H]1CN([C@@H](C)CO)C(=O)c2cccc(NS(=O)(=O)c3ccc(Cl)cc3)c2O[C@H]1CN(C)Cc1ccc(Oc2ccccc2)cc1` the entry was “inactive”.
With `C[C@@H]1CN([C@@H](C)CO)C(=O)Cc2cc(NC(=O)Nc3cccc4ccccc34)ccc2O[C@@H]1CN(C)Cc1ccc(Cl)c(Cl)c1` the entry was “active”; with `COc1ccc(NC(=O)N(C)C[C@@H]2OCCCC[C@H](C)Oc3ccc(NC(=O)Nc4ccc(C(F)(F)F)cc4)cc3C(=O)N([C@@H](C)CO)C[C@@H]2C)cc1`, “inactive”.
With `Cc1ccc(S(=O)(=O)Nc2ccc3c(c2)C(=O)N([C@H](C)CO)C[C@@H](C)[C@H](CN(C)C(=O)NC2CCCCC2)OCCCC[C@@H](C)O3)cc1` the entry was “inactive”; with `C=C(C)CNc1nc(-c2ccccc2)c(-c2ccccc2)s1`, “inactive”; with `CN(C)CCCNC(=O)C[C@@H]1CC[C@@H]2[C@@H](COc3ccc(NS(C)(=O)=O)cc3C(=O)N2C)O1`, “inactive”.
In the case of `O=C(C[C@H]1CC[C@@H]2[C@H](COC[C@H](O)CN2S(=O)(=O)c2ccccc2Cl)O1)NCc1ccccc1Cl`, the cytotoxicity call is “inactive”.
With `C[C@H]1CN([C@@H](C)CO)C(=O)c2cc(NS(C)(=O)=O)ccc2O[C@@H]1CN(C)S(=O)(=O)c1ccc(Cl)cc1` the entry was “active”.
With `CC(C)NC(=O)Nc1ccc2c(c1)C(=O)N([C@@H](C)CO)C[C@H](C)[C@@H](CN(C)CC1CCCCC1)OCCCC[C@H](C)O2` the entry was “inactive”.
Consider `C[C@H](CO)N1C[C@H](C)[C@@H](CN(C)Cc2ccc3c(c2)OCO3)OCCCC[C@H](C)Oc2ccc(NC(=O)Nc3ccc4c(c3)OCO4)cc2C1=O`, for which the cytotoxicity call was “inactive”.
On to `Nc1ncnc2c1ncn2[C@@H]1O[C@H](CSCC[C@H](N)C(=O)O)[C@@H](O)[C@H]1O`, for which the cytotoxicity call is “inactive”.
With `Cc1ccc(S(=O)(=O)Nc2ccc3c(c2)C(=O)N([C@@H](C)CO)C[C@@H](C)[C@@H](CN(C)CC2CCCCC2)OCCCC[C@@H](C)O3)cc1` the entry was “active”; with `COc1ccc(S(=O)(=O)Nc2ccc3c(c2)C(=O)N([C@H](C)CO)C[C@H](C)[C@H](CN(C)Cc2ccc(C(F)(F)F)cc2)OCCCC[C@@H](C)O3)cc1`, “active”.
With `CC(C)CC#Cc1cnc2c(c1)C(=O)N([C@@H](C)CO)C[C@@H](C)[C@H](CN(C)S(=O)(=O)c1ccccc1)O2` the entry was “inactive”; with `C[C@@H]1CCCCO[C@H](CN(C)C(=O)C2CCCCC2)[C@@H](C)CN([C@H](C)CO)C(=O)c2cc(NS(=O)(=O)c3ccc(Cl)cc3)ccc2O1`, “inactive”.
With `C#CCN(C)CCCOc1ccc(Cl)cc1Cl.Cl` the entry was “inactive”; with `COc1ccc2c3c(n(c2c1)C)[C@@H](CO)N(C[C@]13CN(Cc2ccncc2)C1)C(=O)CN1CCOCC1`, “inactive”.
For the compound `C[C@@H]1CCCCO[C@@H](CN(C)S(=O)(=O)c2ccc(Cl)cc2)[C@H](C)CN([C@@H](C)CO)C(=O)c2cc(NC(=O)NC3CCCCC3)ccc2O1`, the cytotoxicity call was “inactive”.
With `C[C@@H]1CN([C@@H](C)CO)C(=O)c2cc(NC(=O)Nc3ccc4c(c3)OCO4)ccc2O[C@@H](C)CCCCO[C@@H]1CN(C)S(=O)(=O)c1cccs1` the entry was “inactive”.
With `C[C@@H]1CN([C@@H](C)CO)C(=O)c2cc(NC(=O)C3CCCCC3)ccc2O[C@@H](C)CCCCO[C@H]1CN(C)C(=O)C1CCCCC1`, the cytotoxicity call was “inactive”.
With `C[C@@H]1CN([C@H](C)CO)C(=O)Cc2cc(NC(=O)Cc3cn(C)c4ccccc34)ccc2O[C@@H]1CN(C)Cc1ccc(C(F)(F)F)cc1` the entry was “active”.
With `CCCCC(CC)COC(=O)C=Cc1ccc(OC)cc1` (stereo not given) the entry was “inactive”; with `C[C@H]1CCCCO[C@H](CN(C)C(=O)Nc2ccc(F)cc2)[C@@H](C)CN([C@@H](C)CO)C(=O)c2cc(NS(=O)(=O)c3ccccc3)ccc2O1`, “inactive”.
Regarding `CC(C)(C)OC(=O)NCCOCCOCCOc1ccc(N(C(=O)CCl)[C@@H](C(=O)NCCc2ccccc2)c2cccs2)cc1Cl`, the cytotoxicity call was “active”.
With `O=C(C[C@@H]1CC[C@H](NS(=O)(=O)c2ccc(F)cc2)[C@H](CO)O1)N1CCC(Cc2ccccc2)CC1` the entry was “inactive”; with `Cc1ccc(S(=O)(=O)N(C)C[C@@H]2Oc3ncc(C#CCN(C)C)cc3C(=O)N([C@H](C)CO)C[C@@H]2C)cc1`, “inactive”; with `Cc1ccc(S(=O)(=O)N(C)C[C@@H]2Oc3ccc(NS(=O)(=O)c4ccccc4)cc3CC(=O)N([C@H](C)CO)C[C@H]2C)cc1`, “inactive”.
With `Cc1ccc(S(=O)(=O)N(C)C[C@H]2Oc3cc(C#Cc4ccccc4)ccc3S(=O)(=O)N([C@H](C)CO)C[C@H]2C)cc1` the entry was “inactive”; with `Cc1noc(C)c1NC(=O)N(C)C[C@@H]1Oc2c(NC(=O)NC(C)C)cccc2C(=O)N([C@H](C)CO)C[C@@H]1C`, “inactive”; with `CO[C@@]12[C@H](COC(N)=O)C3=C(C(=O)C(C)=C(N)C3=O)N1C[C@@H]1N[C@@H]12`, “inactive”.
With `COc1cccc(-c2ccc3c(c2)O[C@H](CN(C)C(=O)C2CCC2)[C@H](C)CN([C@H](C)CO)S3(=O)=O)c1`, the cytotoxicity call was “inactive”.
Consider `CN1CCC[C@H](C(=O)O)C1`, for which the cytotoxicity call was “inactive”.
Turning to `C[C@H](CO)N1C[C@H](C)[C@@H](CN(C)Cc2ccccc2)Oc2c(NC(=O)c3ccc(-c4nccs4)cc3)cccc2C1=O`, the cytotoxicity call was “inactive”.
For the compound `C1CCC(C(CC2CCCCN2)C2CCCCC2)CC1.O=C(O)C=CC(=O)O` (stereo not given), the cytotoxicity call was “active”.
With `Cc1ccc(S(=O)(=O)N(C)C[C@H]2Oc3ccc(NC(=O)NC(C)C)cc3C(=O)N([C@@H](C)CO)C[C@H]2C)cc1` the entry was “inactive”.
With `CC(C)NC(=O)Nc1ccc2c(c1)CC(=O)N([C@H](C)CO)C[C@H](C)[C@H](CN(C)Cc1ccc(-c3ccccc3)cc1)O2` the entry was “inactive”.
